# Laboratory results as given in PubChem BioAssay (NCATS).
# Results filed as inconclusive are left out. A call without a number means that no potency is given here. The source made the active and inactive calls. Calls follow the shape of the dose curve; as a rule, active = well fitted inhibition curve with a large enough effect; inconclusive = small, poorly fitted or top-dose-only effect; inactive = flat fitted curve, though single readings scatter.
# Test system: Zika virus NS2B-NS3 protease
# Test: Primary screen GU AMC qHTS for Zika virus inhibitors (AID 1347154); also: nearly all actives have a fitted effect of over 70% in size
# Conditions: Zika NS2B-NS3 unlinked protease, AMC fluorogenic substrate; series mostly up to 54.1 µM
# How it was run: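 Fluorogenic AMC-substrate cleavage by noncovalent NS2B-NS3 protease complex (25 nM, pH 8.0 Tris buffer with Tween 20) followed for 15 minutes at room temperature (~20% conversion). Percent inhibition from ex340/em450 signal change, fitted by 4-parameter Hill equation.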
row,Compound,Potency
1,CC(=O)OCC[N+](C)(C)C,inactive
2,CCOC(=O)OCC/C(SC(=O)OCC)=C(\C)N(C=O)Cc1cnc(C)nc1N,inactive
3,C/C=C(/C(=C/C)c1ccc(OC(C)=O)cc1)c1ccc(OC(C)=O)cc1,inactive
4,CC(=O)N[C@@H](CCC(N)=O)C(=O)O,inactive
5,CN1Cc2cc(C(=O)N3CCC(C4CCNCC4)CC3)ccc2NC(CC(=O)O)C1=O (centres undefined),inactive
6,O=C(O)C1CCC1,inactive
7,CC(C)(c1ccc(O)cc1)c1ccc(O)cc1,inactive
8,Cc1nc([N+](=O)[O-])cn1-c1ccc([N+](=O)[O-])cc1,inactive
9,Fc1ccc(C(c2ccc(F)cc2)N2CCNCC2)cc1,inactive
10,O=C(O)Cn1c(=O)n(Cc2ccc(Br)cc2F)c(=O)c2ccc(Cl)cc21,inactive
11,OCCc1ccccc1,inactive
12,Cc1cccc(OCC(O)CNC(C)(C)C)c1C (centres undefined),inactive
13,O=C(c1ccccc1)c1ccccc1,inactive
14,CCCCCCCCCCCCCCCCCCNC(=O)OC1CCN(C(=O)OC[C@H](COC(=O)N(Cc2cccc[n+]2CC)C(=O)c2ccccc2OC)OC)CC1,inactive
15,Cc1ccc2c(Cl)cc(Cl)c(O)c2n1,inactive
16,O=C(O)c1[nH]n(-c2ccc(S(=O)(=O)O)cc2)c(=O)c1N=Nc1ccc(S(=O)(=O)O)cc1,inactive
17,COc1ccccc1N1CCN(CC(O)COc2cc(OC)c(OC)c(OC)c2)CC1 (centres undefined),inactive
18,CCCCC(CC)COC(=O)c1ccccc1C(=O)O (centres undefined),inactive
19,COc1ccc2c(c1)c(CC(=O)OC/C=C(\C)CC/C=C(\C)CCC=C(C)C)c(C)n2C(=O)c1ccc(Cl)cc1,inactive
20,COC(=O)c1cc(Cl)ccc1OC,inactive

row,Compound,Potency
1,COc1ccc(/C(C)=C/C(=O)O)c(OC)c1,inactive
2,CN(C)CCOC(c1ccccc1)c1ccc(Br)cc1 (centres undefined),inactive
3,Cc1c(F)cc2c(=O)c(C(=O)O)cn3c2c1CCC3C (centres undefined),inactive
4,CN1CCCN=C1/C=C/c1cccs1,inactive
5,COC(=O)C1=C(C)NC(C)=C(C(=O)OCCc2ccc(N3CCN(C(c4ccccc4)c4ccccc4)CC3)cc2)C1c1cccc([N+](=O)[O-])c1 (centres undefined),inactive
6,CC(=O)c1ccc(O)c(C(N)=O)c1,inactive
7,CC1(C)OC(=O)Nc2ccc(Br)cc21,inactive
8,O=C(O)Cc1ccc(OCCNC[C@H](O)c2ccccc2)cc1,inactive
9,CC(COc1ccccc1)NN (centres undefined),inactive
10,COC(=O)/C=C(/C)N,inactive
11,CN(C)CCN1CCN(c2cccc(Cl)c2)C1=O,inactive
12,CC(C)NC(=O)c1ccc(C=O)cc1,inactive
13,C/C(=C1\CCOC(=O)S1)N(C=O)Cc1cnc(C)nc1N,inactive
14,CC(C)(C)c1ccc(O)c(O)c1,inactive
15,C/C(=N/NC(=O)c1ccncc1)C(=O)O,inactive
16,Cc1cc(O)c(C)c(C)c1O,inactive
17,COc1cc(S(N)(=O)=O)cc(C(=O)O)c1OC,inactive
18,C[N+]1(C)CCC(OC(=O)C(O)(c2ccccc2)C2CCCC2)C1 (centres undefined),inactive
19,Oc1ccccc1,inactive
